# Sa growth 42C = S. aureus growth inhibition at 42 and 30 °C, primary screen, LtaS inhibitor project, RN4220, two temperatures | relative growth, % (no concentration beside the values) | 170,000 compounds, 0.53% hits | AID 720641, 2013 | OD600, 20 h, 42 °C; stronger effect = lower value;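 active = relative growth at most 50% at the other temperature and 20+ points below 30 °C, or under 10% at both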
# S aureus helic = inhibitors of S. aureus replicative helicase, primary screen, biochemical, fluorescence unwinding readout | purified S. aureus helicase, fluorescence unwinding assay | 120,000 compounds, 0.05% hits | inhibition, % (concentration not given with the values) | replicative DNA helicase (DnaC/DnaB), Staphylococcus aureus | AID 485395, 2010; in the data active = inhibition above about 25%, passing the limit was not always enough;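 also: 0% = mean of negative control wells and 100% = mean of positive control wells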
# * hit, by the source's call; nt = not tested or not shown. Only a selection was taken, and hits are over-represented in it overall.
SMILES,Sa growth 42C,S aureus helic
COc1cc(/C=C/C(=O)Nc2nnc(C)s2)cc(OC)c1OC,107,-5
CCc1ccc(Nc2c3c(nc4ccccc24)CCCC3)cc1,79,7
O=C1OC(c2ccccc2)=C/C1=C/c1ccccc1,-0.6*,nt
COc1cccc(CNCc2cccnc2)c1OCC(N)=O,95,-1
CN1C(=O)/C(=C2\SC(N3CCCCCC3)=NC2=O)c2ccccc21,111,43*
N#CC(C#N)=c1ccc(=C(C#N)c2ccc(N3CCCC3)cc2)cc1,89,-16
COCc1nnc(NS(=O)(=O)c2ccc(OC)cc2)s1,95,8
COc1ccc(CNCc2ccc(C)cc2)cc1,84,-17
Cc1nc2ccccc2n1CCc1nc2c3ccccc3nc(=S)n2[nH]1,106,-6
CC(CNC(=O)c1nnc(-c2ccc3c(c2)OCO3)o1)c1ccccc1 (configuration not stated),89,3
CCOc1ccc(NC23SCC(=O)C2CCc2ccccc23)cc1 (configuration not stated),2.0*,nt
C=CCN1C(=O)/C(=C2\SC(N3CCCCC3)=NC2=O)c2ccccc21,96,18
Cc1cc(OCC(=O)OCC(=O)Nc2ccc(F)cc2)no1,101,12
CN=c1scc(-c2ccc3c(c2)OCCO3)n1/N=C/c1c[nH]c2ccccc12,68,13
CCCCS(=O)(=O)c1oc(-c2ccc(F)cc2)nc1S(=O)(=O)c1ccc(C)cc1,4.8*,nt
N#C/C(=C\c1ccc(C(F)(F)F)cc1)c1cccs1,99,nt
CCCCn1cnc2cc(NCc3cc(OC)c(OC)c(OC)c3)ccc21,99,19
COc1ccccc1C(=O)Nc1nc2c(s1)CC(C)CC2 (configuration not stated),nt,-23
CC(CCc1ccccc1)NCc1ccco1 (configuration not stated),114,0
N#CSc1c(Cl)nc2sccn12,1.8*,0
CC1=NOC(=O)/C1=C\c1ccc(O)c(O)c1,88,26
C=CCOC1=NC2C(C(=O)N(C)C(=O)N2C)N1C (configuration not stated),87,17
O=C(CSc1nc2ccccc2c(=O)n1-c1ccccc1)NCCc1ccccc1,94,-13
C/C(=N\O)c1cc(-c2ccccc2)no1,-0.7*,nt
COc1ccc(NC(=O)C(C)NC(=O)C(c2ccccc2)c2ccccc2)cc1 (configuration not stated),nt,21
SMILES,Sa growth 42C,S aureus helic
CCC1(c2cccc(OC(=O)Nc3ccc(OC(F)(F)F)cc3)c2)CCCCN(C)C1=O (configuration not stated),4.2*,nt
CN(C)S(=O)(=O)c1ccc(=O)n(CC(=O)NCC2COc3ccccc3O2)c1 (configuration not stated),99,-11
COC(=O)C(N)Cc1c[nH]c2ccccc12 (configuration not stated),94,-18
CCCCn1cnc2cc(NCc3ccc(Br)cc3)ccc21,7.6*,6
CCn1cc(C(=O)O)c(=O)c2cc(F)c(N3CCN(C(=S)Nc4ccc5c(c4)OCO5)CC3)cc21,0.2*,18
Cc1cc(N2CCCC2)nc(-n2nc(C)cc2C)n1,7.7*,0
CCOC(=O)Cc1c[nH]c2ccccc12,95,4
COc1ccc2c(c1)s/c(=N\NC(=S)NC(=O)CN1C(=O)CCC1=O)n2C,0.5*,4
C=CCN(CC=C)Cn1[nH]c(-c2cccs2)nc1=S,38*,-3
CN(C)c1ccc(C=Nc2ccc(C(=O)O)cc2)cc1,105,-20
CCC1OC(=O)[C@H](C)C(=O)[C@H](C)[C@@H](OC2O[C@H](C)C[C@H](N(C)C)[C@H]2O)[C@](C)(OC)C[C@@H](C)C(=O)[C@H](C)[C@H]2N(CCCCn3cnc(-c4cccnc4)c3)C(=O)OC12C (some centres not stated),-1.0*,nt
COc1cccc(Cn2nnc3c(=O)[nH]c(C4CCN(C(=O)c5ccccc5)CC4)nc32)c1,0.8*,8
Oc1ccccc1C(Nc1ccccn1)c1ccc2cccnc2c1O (configuration not stated),4.8*,1
COc1ccc(C2CCCCCN2C(=O)CCn2c(=O)oc3ccccc32)cc1 (configuration not stated),101,-25
Cc1conc1NC(c1cccs1)c1ccc2cccnc2c1O (configuration not stated),3.1*,11
Cc1cccc(C(=O)OCC(=O)Nc2ccc3[nH]c(=O)[nH]c3c2)c1C,83,-12
CCN1C(=O)S/C(=C\c2cn(-c3ccccc3)nc2C)C1=S,97,-38
Cc1ccccc1-n1nnnc1SCC(=O)N/N=C/c1ccccc1O,108,7
Nc1nc(SC#CC(F)(F)F)ns1,-0.6*,7
